The supplement of paper PMC12632987
Positions count from the first letter of the chain named.

B1: GBRAPL2_0_7218 (protein)
chain: MEELVEKARKLSVEEAAELFVEKVRELVESGKATDEELEALVEAAAEVLEEKIKKNKNEKDLDIAAEAADRIREILAKKDPRLAAFADSEIGAGIMEAAS
B2: GBRAPL2_0_7219 (protein)
chain: MEEKVEEMKKLSIKEAAEAAVKLIKEMVESGKYSLEEIAEAVEKLAEVLGEKLKKEKKEEAEDIALEAARKIREILAKRDPNLAAYAYSEIGAEIMEASS
B3: GBRAPL2_0_7221 (protein)
chain: MEKLVEEMKKLSVEEAAERFVKEIKEAVESGKYSLDEIAELIEAMAKVLGELLKKNKKEEDFDIAMKAADEVRKILEKVDPNLAAYAYSEIGAEIMEAEE
B4: GBRAPL2_0_7214 (protein)
chain: MEEFLEELKKLSIEEAAKKAVEKVREMAESGKYSLEEIEEFVEKMAEVLGEKIKKEKKEESLDIAAEAADEIRKILEKVDPRLAAYADSEIGAEIMEAEE
B5: GBRAPL2_0_7240 (protein)
chain: MEALKAELLALSLEEAIARIEALTDEAVALIRADPEAGLAAAEELVEVLAEVVVERKDERLEEAVEAATDRLAAVVAEVDPREAAYLRAIMGSAIAEVES
B6: GBRAPL2_0_7213 (protein)
chain: MEEFLKELKSLSIEEAAEKFVKKIEEMAKSGKYSLEEIEEIVEEMAKVLGEKVKKEKKEESLDIAAEAADKVREILEKIDPNLAAYAYSEIGAEIMEAAE
B7: GBRAPL2_0_7239 (protein)
chain: MEELLKELLSLSLEEAKKKIKEKTEEAVKLIRKDPEKGLKYAEELVEVFAEVVVERKNEELEEVVDEATDRLVEEAAKIDPNEAAYLAAIRGSAIAEVEL
B8: GBRAPL2_0_7207 (protein)
chain: YEKEIEKAKTLTPEEAFKALKKLVKKLAKDKSVSKEELEALLEAILDLAYEIMAKEKTEEAEKAFDEIAEEATKAAAKRDPNLAAYIASYAGSLLMEYES
B9: GBRAPL2_0_7230 (protein)
chain: IEERVEEMSKLSIEEAAAYAVEKVREMAESGEYSLEEIEEFVEKAAEVLGKKLKEEKKEEGLDIAAEAAREIREILSKVDPRLAALAESEIGAAIMEAEL
B10: GBRAPL2_0_7233 (protein)
chain: MEEIVEELKKLSVEEAAEYFVKKVKEMVESGKYSLEEIEELIEKLAEVLGEKLKKNKKEEDLDIAAEAADKVREILLKRDPNLAAFAASEIGAEIMEAWS
B11: GBRAPL2_0_7211 (protein)
chain: MEEILEKAKKLSVEEAAKYAVETVKSLVESGSLSPEELAELATKLLKVLIEKVKKDGKEESVEIAVETADKIREILKPVDPNLAADVDTEALSEILELEE
B12: GBRAPL2_0_7217 (protein)
chain: MEELIEKAKELSVEEAAELFVEEVKRLVESGKATDEELMELVEKAAEVLEEKMKESKDEEDEDIALEAADRIREILAEKDPRLAAYAYSEIGAGIMEASS
B13: GBRAPL2_0_7215 (protein)
chain: MEELVEEAKKLSVEEAAELFVKRVEELVESGKATREELEALVEAAAKVLGEKIKKNKNEEDLDIAAEAADRIREILAKVDPELAAYADSEIGAEIMEAFS
B14: GBRAPL2_0_7234 (protein)
chain: KEELLKELLSLSLEEAKKAIKELAEEVIKLIKEDPEKGIEKAIELAEVFAEYLIERKDEELAKVIDEAIDKIVKEVEKVDPNAAAEIASEIGSAIYEVES
B15: GBRAPL2_0_7226 (protein)
chain: MEETLEKIKKLSIKEAAEYVVEKVEELVKSGKYSLEEIEEIVSALADELGEKLKKENKEEGLDYAAEAADRIREILSKLDPNLAAFAYSEIGSEIMEAES
B16: GBRAPL2_0_7229 (protein)
chain: IEEEIEEMKKLSIEEAAKRAVELVKEMAESGKYSLEEIAEFVEKAAEVLGEKLKEEKKEEGLDIAAEAADEIRKILSKIDPNLAAYAASEIGSEIMEVIS
B17: GBRAPL2_0_7236 (protein)
chain: MEELLKRLLSLSLEEAKKEIKELAEKAIKLIKKDPEKGIKYAEELAKVFAEYLEKTKNEELAEVIDEAIDKIVEEVAKVDPNAAAAIASEIGSALYEVES
B18: GBRAPL2_0_7227 (protein)
chain: IEEKIKEMSKLSIEEAAKKAVELVKEMAESGKYSLEEIEEFVEAAAEVLGKKIKEEKKEEGLDIADEAARKIREILSKVDPRLAAYAASEIGAAIMEAIS
B19: GBRAPL2_0_7220 (protein)
chain: MEEFVKEMLELSIKEAAEAAVKYIKELVESGKYSLEEIEEAVEKIAEVLGEKLKKEKKEEAEDIAMEAADEIRKILSEKDPNLAAYAYSEIGAEIMEAWS
B20: GBRAPL2_0_7210 (protein)
chain: MEKILEEAKKLSVEEAAEYAVETVEELVKSGSLSPEELAELAKELLKVLIEKVKENGKEEDVEIADETIDRVREILRPVDPRLAAYVATEGYSELLELEE
B21: GBRAPL2_0_7216 (protein)
chain: MEELVEEARKLSIEEAAKLFVEKVKELVESGKATDEELMELVEAGAKVLGEKLKKEKKEEGLDIAMKAADEIREILEKKDPNLAAYAYSEIGAEIMEAAS
B22: GBRAPL2_0_7223 (protein)
chain: MEKLKEEMLKLSIEEASKKAVETVKEMVESGKYSLEEIEEKIEAMAEVLGELLKKEKKEEAEEIAIKAADEIRKILEKKDPNLAAFAYSEIGAEIMEARE
B23: GBRAPL2_0_7237 (protein)
chain: MEELLEKLLSLSLEEAKKEIKKLADEVIELLRKDPEKGKEAAEELAEVFSEYLEKTKNEELEEVIDEAIDKIVEEMSKIDPREAAYIDSIFGSAIMEVEG
B24: GBRAPL2_0_7222 (protein)
chain: MEELKEEMLKLSIEEASEKAVKTIKEAVESGKYSLEEIAELIEEMAEVIGELLKKEKKEESVDIAIEAADKIREILEKVDPNLAAYAYSEIGAEIMEAEE
B25: GBRAPL2_0_7224 (protein)
chain: MEEWIEKLKKLSIEEAAALVVEKIKELVESGKYSLEEIAEIVEKLARVLGEKLKEENKEEGLDLAAKAADEIRKILEKVDPNLAAFADSEIGSEIMEASS
B26: GBRAPL2_0_7225 (protein)
chain: B25 chain with W4E, I5L, A18K, L19Y, I24V, E40D, E77S, V79L, F86Y, S93A
B27: GBRAPL2_0_7208 (protein)
chain: YKERIEEAKKLSPEEAYKALKELVKEIAEDKSISAEEREEILEEIIELAYEIYKKEKTEEAEKAFDEIVDLAVKAAAKVDPNLAAYIASFGGSLIMEAES
B28: GBRAPL2_0_7232 (protein)
chain: MEEKIEELKKLSVEEAAKYFVETVKEAVESGKYSLEEIAELIEKMAEVLGEKLKEVKKEEAIDIAAKAADEVRKILSKLDPNLAAYAASEIGAEIMEAWS
B29: GBRAPL2_0_7238 (protein)
chain: AEELLKKLLEASVEEAIAAIKEAAEKAVKEIEKDPEAGLKAAEELAEVFAEVIIERKNEEVIKAVEEAADRIVAAAAKVDPNAAAYIASIIGSALYEYES
B30: GBRAPL2_0_7209 (protein)
chain: YKERIEEAKKLSPEEAFKALKKLVKELAEDDSVSLEELEEILEAILELAYEIYKKEKTEEAEKAFDEIVDLATEAAAKRDPRLAAYIATFGGSLIMEAEL
B31: GBRAPL2_0_7212 (protein)
chain: MEEILEEISKLSIEEAAEKAIKLVKELVESKSLSTEELFELAKKLLEIIVEKVKEENKEESLEIARETADEIYEILKKVDPKEAAYVYTEIMEKILELEE
B32: GBRAPL2_0_7228 (protein)
chain: IEEEIEKISKLSIEEAAKAAVELVKEMAESGKYSLEEIEEFVEKAAEVLEKKIKEEKKEESLDIAAETADEVRKILEKIDPNLAAYAASEIGSGIMEAIS

Biological target: GABARAPL2, P60520
Sequence (P60520 whole entry, the tested form may be a part): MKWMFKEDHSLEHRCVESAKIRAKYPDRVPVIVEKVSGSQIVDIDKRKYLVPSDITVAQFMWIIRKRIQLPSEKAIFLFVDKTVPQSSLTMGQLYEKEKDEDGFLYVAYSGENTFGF
Assay: median log2 fold change of GCK-ALFA target abundance (FLAG IP / Myc IP barcode read proportion) (log2 ratio); each designed protein is fused to an ALFA-tag nanobody in HEK293 cells to bring the named protein to FLAG-tagged glucokinase (GCK); Myc marks an untargeted standard; higher = target protein stabilised (more abundant)
Conditions: target protein: 3xFLAG-MCP-GCK-ALFA reporter; HEK293 landing pad (RPLP)
Method in brief: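 An ALFA-nanobody-fused binder library was recombined into HEK293 landing-pad cells and induced with 2 μg mL^−1 doxycycline. Cells were transfected with a plasmid expressing a FLAG-tagged target and a Myc-tagged standard. After 48 h, lysates underwent anti-FLAG and anti-Myc immunoprecipitation, and circular RNA barcodes were reverse transcribed, amplified and sequenced. Target abundance is the per-binder median log2 ratio of FLAG to Myc barcode read proportions. Barcodes needed ≥10^−7 proportion in both replicates, binders ≥3 barcodes per replicate, and a 10^−6 pseudocount was added; the two replicates were pooled.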

Binder | median log2 fold change
B1 | 0.21
B2 | 0.00483
B3 | 0.0252
B4 | 0.0795
B5 | 0.0165
B6 | -0.118
B7 | 0.0745
B8 | -0.0647
B9 | 0.138
B10 | 0.0153
B11 | 0.109
B12 | -0.0345
B13 | 0.0633
B14 | 0.244
B15 | 0.24
B16 | -0.0242

Binder | median log2 fold change
B17 | 0.224
B18 | 0.213
B19 | -0.0156
B20 | -0.00179
B21 | 0.169
B22 | 0.33
B23 | -0.0207
B24 | 0.133
B25 | 0.136
B26 | -0.0692
B27 | 0.152
B28 | 0.0832
B29 | 0.0105
B30 | -0.227
B31 | 0.328
B32 | 0.048
